# In the library only some 4% were active in any assay of this set; here they are far more common.
# CSC inhib: cancer stem cell viability inhibitors, primary screen, luminescence; 1.1% of 300,000 active; cancer stem cell-like cells viability; inhibition, % at 7.5 µM; AID 2717, 2010; in the data active = inhibition above about 75%; tested in HMLE shEcad cells
# Gli-Sufu antag: Gli-Sufu pathway antagonists, primary screen, luciferase luminescence, Sufu-KO-LIGHT cells, uHTS; inhibition, % at 5 µM; 0.74% of 340,000 active; Sufu-KO-LIGHT fibroblasts, Gli luciferase reporter luminescence; AID 588413, 2011;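 active = inhibition above about 55%, limit read from the data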;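 note: 0% = DMSO-treated cells and 100% = wells with medium but no cells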
# Beta cell apopt: inhibitors of cytokine-induced beta cell apoptosis, primary screen, luminescence | protection from apoptosis, % (test concentration not listed) | 0.8% of 300,000 active | INS-1E cytokine-induced death, ATP luminescence, 48 h; percent of positive-control rescue, neutral wells zero;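 active = Every replicate reaches about 75%, or at least half do and their mean reaches it too, limit read from the data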;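 note: 0% = cytokine-treated negative control wells and 100% = positive control rescue; higher means more ATP so stronger rescue from cytokine killing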
# PAX8 inh HTS: inhibitors of PAX8-driven TPO luciferase reporter, primary screen, RMG-I cells, single concentration; SteadyGlo, 24 h; inhibition, % at 12.6 µM; 1.2% of 360,000 active; AID 652154, 2013;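 active = mean replicate inhibition at least 60% with every replicate also reaching 60%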;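 note: luciferase light reporting Pax8 driven TPO promoter activity; plate controls were median of neutral control wells for no effect and mitoxantrone controls for full effect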
# Mdm2-MdmX inh: inhibitors of human Mdm2-MdmX association, primary screen, cell-based, luminescence, split luciferase, SaOS-2, uHTS | Protein Mdm4 (Homo sapiens) + E3 ubiquitin-protein ligase Mdm2 (Homo sapiens), … | SaOS-2 split-luciferase Mdm2/MdmX complementation | inhibition, % at 8 µM | 3% of 330,000 active;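 active = inhibition of at least 50% at 8 µM in the primary screen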
# Target sequence (O15151 whole entry, looked up): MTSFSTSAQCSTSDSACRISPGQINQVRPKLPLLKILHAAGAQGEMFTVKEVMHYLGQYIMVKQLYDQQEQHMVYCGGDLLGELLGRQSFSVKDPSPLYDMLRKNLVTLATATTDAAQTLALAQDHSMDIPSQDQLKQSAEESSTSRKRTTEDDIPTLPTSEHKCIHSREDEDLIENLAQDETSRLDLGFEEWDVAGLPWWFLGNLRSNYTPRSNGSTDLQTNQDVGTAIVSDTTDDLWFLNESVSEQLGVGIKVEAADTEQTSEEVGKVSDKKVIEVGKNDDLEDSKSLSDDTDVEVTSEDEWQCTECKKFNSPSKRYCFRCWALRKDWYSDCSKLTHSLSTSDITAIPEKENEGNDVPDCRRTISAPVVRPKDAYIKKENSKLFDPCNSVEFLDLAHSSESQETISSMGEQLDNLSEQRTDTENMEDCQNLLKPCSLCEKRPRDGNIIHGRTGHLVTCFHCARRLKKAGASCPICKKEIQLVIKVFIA
# Target sequence (Q00987 whole entry, looked up): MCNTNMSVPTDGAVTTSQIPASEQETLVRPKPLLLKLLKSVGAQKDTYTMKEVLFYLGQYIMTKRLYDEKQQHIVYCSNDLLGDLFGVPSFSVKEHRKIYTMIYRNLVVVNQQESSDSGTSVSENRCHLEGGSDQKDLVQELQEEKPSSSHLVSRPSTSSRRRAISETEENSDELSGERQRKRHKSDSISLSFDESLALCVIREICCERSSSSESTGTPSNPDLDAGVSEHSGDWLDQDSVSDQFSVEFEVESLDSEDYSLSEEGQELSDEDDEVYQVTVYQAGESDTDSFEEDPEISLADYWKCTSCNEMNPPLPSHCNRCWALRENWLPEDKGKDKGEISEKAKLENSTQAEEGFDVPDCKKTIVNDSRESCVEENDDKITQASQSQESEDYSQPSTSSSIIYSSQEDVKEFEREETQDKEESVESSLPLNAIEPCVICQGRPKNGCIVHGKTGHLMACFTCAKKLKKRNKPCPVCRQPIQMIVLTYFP
# Shn3 3UTR inh: reduction of Shn3 3'UTR firefly luciferase signal, primary screen, Schnurri-3 inhibitor project, cell-based, Clone20 osteoblasts, set 2. 0.52% of 360,000 active. inhibition, % at 12.5 µM. Clone20 osteoblast Shn3 3'UTR firefly luciferase, 24 h;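 active = mean inhibition of at least 75% with every replicate also reaching 75%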;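 note: 0% = median of neutral control wells and 100% = pilot-screen positive control compound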
# Starred values were filed as active, the others as inactive; . = no result shown.
SMILES,CSC inhib,Gli-Sufu antag,Beta cell apopt,PAX8 inh HTS,Mdm2-MdmX inh,Shn3 3UTR inh
c1ccc2c[n+](CCCCCCCCCC[n+]3ccc4ccccc4c3)ccc2c1,.,.,.,81*,.,.
COC1=C(C)C(=O)C2=C(C1=O)C(CO)N1C(C#N)C3CC4C(C1C2N1CCOC41)N3C (stereo unspecified),.,10,.,92*,.,-6
O=C(Cc1ccccn1)N1CCCCN2[C@@H](CO)[C@@H](c3ccc(-c4ccc(F)cc4)cc3)[C@@H]2C1,.,.,.,89*,.,.
Cc1ccccc1-c1ccc([C@H]2[C@@H](CO)N3CCCCN(C(=O)Cc4ccccn4)C[C@H]23)cc1,.,.,.,-17,.,.
Cc1cccc(S(=O)(=O)N2[C@@H]3c4ccc(-c5ccncc5)c(=O)n4C[C@H]2[C@H](CO)[C@H]3C(=O)O)c1,.,.,.,4,.,.
COc1ccc(CC(=O)N2CCN(C)CC2)cc1,.,-3,.,.,24,-16
COC(=O)[C@@H]1[C@@H](CO)[C@@H]2Cn3c(ccc(-c4ccncc4)c3=O)[C@H]1N2S(=O)(=O)c1ccccc1F,.,.,.,9,.,.
COc1cccc(NP(=O)(Oc2ccc(Cl)cc2)Oc2ccc(Cl)cc2)c1,77*,0,-2,-1,49,10
O=C([O-])c1ccc(-[n+]2c(-c3ccccc3)cc(-c3ccccc3)cc2-c2ccccc2)cc1,-9,13,12,-1,2,1
CCOC(=O)C1C(=O)NC2(C)CC1c1cc(OC)ccc1O2 (stereo unspecified),-8,-6,0,.,9,89*
N#Cc1cccc(-c2ccc([C@H]3[C@@H](CO)N4CCCCN(C(=O)Cc5cccnc5)C[C@H]34)cc2)c1,.,.,.,-10,.,.
CC(C)CC#Cc1ccc([C@@H]2[C@H](CO)N3CCCCN(C(=O)Cc4ccccn4)C[C@@H]23)cc1,.,.,.,-2,.,.
CC(=O)OC1C(O)C(C)OC(OC2C(OC(=O)C3CCC4C(C3)OC3(CC(OC(=O)/C=C/c5ccccc5)C(C)CO3)C43CO3)OC(C)C(O)C2OC(C)=O)C1O (stereo unspecified),.,90*,.,104*,.,96*
O=C(Cc1ccccn1)N1CCCCN2[C@H](CO)[C@H](c3ccc(C#Cc4ccccc4)cc3)[C@@H]2C1,.,.,.,4,.,.
CCCNC(=O)[C@H]1[C@H](CO)[C@H]2Cn3c(cccc3=O)[C@H]2N1C,.,.,.,-14,.,.
C[C@@H]1CN([C@H](C)CO)C(=O)c2c(c3ccccc3n2C)-c2ccccc2CO[C@H]1CN(C)C(=O)Oc1ccccc1,.,.,.,-7,.,.
COc1cccc(-c2ccc([C@@H]3[C@H]4CN(C(=O)Cc5ccncc5)CCCCN4[C@H]3CO)cc2)c1,.,.,.,-17,.,.
CC(C)CC#Cc1ccc([C@H]2[C@@H](CO)N3CCCCN(C(=O)Cc4ccccn4)C[C@H]23)cc1,.,.,.,-13,.,.
Nc1ccc(CC2=NCCN2)cc1,.,3,.,5,.,-7
CC(=O)OC(C)(C)/C=C/C(=O)C(C)(O)C1C(O)CC2(C)C3CC=C4C(CC(O)C(=O)C4(C)C)C3(C)C(=O)CC12C (stereo unspecified),.,87*,.,108*,.,85
COc1ccc(-c2ccc([C@H]3[C@H]4CN(C(=O)Cc5ccccc5)CCCCN4[C@H]3CO)cc2)cc1,.,.,.,13,.,.
O=c1nc(/C=C/c2ccc(Cl)cc2Cl)cc(C(F)(F)F)[nH]1,108*,45,6,-21,18,-38
COc1ccc(CC2NCC(O)C2OC(C)=O)cc1 (stereo unspecified),.,86*,.,.,.,97*
Cc1[nH]nc2ccc(-c3cncc(OC[C@@H](N)Cc4c[nH]c5ccccc45)c3)cc12,.,93*,.,.,.,96*
CN(C)c1ccc(/C=C/c2cc[n+](C)c3ccccc23)cc1,.,87*,.,95*,.,81
O=C(Cc1ccccc1)N1CCCCN2[C@H](C1)[C@@H](c1ccc(-c3ccccc3)cc1)[C@@H]2CO,.,.,.,-14,.,.
O=C(Cc1cccnc1)N1CCCCN2[C@H](CO)[C@@H](c3ccc(C#CC4CC4)cc3)[C@@H]2C1,.,.,.,2,.,.
O=C(c1ccc(CNS(=O)(=O)c2ccc(Br)cc2)cc1)N1CCC2(CC1)OCCO2,3,23,-1,64*,-4,14
COC(=O)C(O)(c1ccc(NC(=S)NC(=O)c2ccc(Cl)cc2Cl)cc1)C(F)(F)F (stereo unspecified),12,7,2,84*,18,20

# Screening results (PubChem BioAssay)
